Assay outcomes from PubChem BioAssay.
RGS4-Gao reg: human RGS4-Galphao interaction regulation; binding response (% of control), % at 10 µM; 0.33% of 220,000 active; P09471; Multiplexed bead flow cytometry, RGS4-Galphao binding; actives lie on both sides; in the data active means binding response below about 49% or above about 150%; inactive means in between;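 further: fluorescent Galphao activated with aluminum fluoride binding bead-coupled RGS4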
Target sequence (P09471 whole entry, looked up): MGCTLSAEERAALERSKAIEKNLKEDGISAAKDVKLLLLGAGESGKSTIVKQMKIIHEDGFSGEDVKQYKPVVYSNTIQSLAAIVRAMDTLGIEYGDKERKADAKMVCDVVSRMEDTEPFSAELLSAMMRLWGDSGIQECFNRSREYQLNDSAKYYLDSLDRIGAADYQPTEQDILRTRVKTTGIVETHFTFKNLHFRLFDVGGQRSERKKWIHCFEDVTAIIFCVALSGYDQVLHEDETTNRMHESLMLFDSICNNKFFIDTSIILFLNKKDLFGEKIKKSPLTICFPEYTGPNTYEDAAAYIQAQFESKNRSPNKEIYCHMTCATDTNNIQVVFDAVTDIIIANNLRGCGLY
GSH fluor: compound fluoresces at 488/530 nm on GSH beads. GSH beads flow cytometry, compound fluorescence 488/530 nm; hits give high values. fluorescence (KMESF) at 10 µM. 0.25% of 190,000 active; in the data active means fluorescence above about 89;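 further: glutathione beads carrying GST-tagged Bcl family fusion proteins plus one bare bead set; values are compound well signal with DMSO vehicle wells as background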
Avidin bead fluor: avidin bead compound fluorescence profile; 0.38% of 220,000 active; Avidin beads, compound fluorescence 488/530 nm, flow cytometry; hits give high values; AID 1775; fluorescence (KMESF) at 10 µM; in the data active means fluorescence above about 47
RGS7-Gao: human RGS7-Galphao interaction regulation; Multiplexed bead flow cytometry, RGS7-Galphao binding; actives lie on both sides; P09471; binding response (% of control), % at 10 µM; 0.35% of 220,000 active; in the data active means binding response below about 49% or above about 150%; inconclusive means no clear call, values can overlap the other calls; inactive means in between;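 further: fluorescent Galphao held in activated GDP-AlF4 state binding bead-coupled RGS7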
RGS8-Gao reg: human RGS8-Galphao interaction regulation. P09471. multiplexed bead flow cytometry, RGS8-Galphao binding; actives lie on both sides. response (percent of control binding), % at 10 µM. 0.34% of 220,000 active; in the data active means response below about 60% or above about 140%; inactive means in between;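 further: Galphao activated as the GDP aluminium fluoride complex binding bead-coupled RGS8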
RGS16-Gao HTS: modulates binding between human RGS16 and Galphao. O15492+P09471. bead-based flow cytometry RGS16-Galphao binding, fluorescence; actives lie on both sides. binding response (% of control), % at 10 µM. 0.38% of 220,000 active; call rule not given here;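 further: Galphao activated by GDP with aluminum fluoride before binding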
Target sequence (O15492 whole entry, looked up): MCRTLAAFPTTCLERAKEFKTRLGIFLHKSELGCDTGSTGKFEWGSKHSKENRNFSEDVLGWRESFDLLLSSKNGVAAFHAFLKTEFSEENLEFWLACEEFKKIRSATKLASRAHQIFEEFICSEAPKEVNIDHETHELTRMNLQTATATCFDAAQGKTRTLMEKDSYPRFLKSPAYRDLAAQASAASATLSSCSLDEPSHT
Target sequence (P09471 whole entry, looked up): as the sequence (P09471 whole entry, looked up) above
* marks the source's active call; other numbers are inactive results; ? = inconclusive; . = not tested or not shown; ! = not confirmed by another sample; [ ] = dose if it differs, or a comment. Shown are actives, neighbours in structure and some others; about 1.2% of the full set was active somewhere.

SMILES | RGS4-Gao reg | GSH fluor | Avidin bead fluor | RGS7-Gao | RGS8-Gao reg | RGS16-Gao HTS
O=C(COC(=O)CCc1ccc(S(=O)(=O)N2CCOCC2)cc1)NC(=O)NC1CCCCC1 | 100 | 15 | 10 | 98 | 101 | 104
COC(=O)c1cccc(NC(=O)CCNC(=O)c2ccc([N+](=O)[O-])cc2)c1 | 101 | 5 | 2 | 100 | 108 | 108
OCCNc1cnc2ccccc2n1 | 107 | 10 | 10 | ? | 105 | 108
NS(=O)(=O)c1ccc(NS(=O)(=O)c2ccc(NC(=O)c3ccc(-c4ccccc4)cc3)cc2)cc1 | 106 | 13 | 373* | 113 | 110 | 410
CCc1ccc(NC(=O)CN2CCc3ccccc3C2)cc1 | 101 | 14 | 33 | 102 | 102 | 100
COc1ccc(N2C(=O)C3CCCN3C2=O)cc1 (stereo not given) | 104 | 17 | 65* | 116 | 103 | 104
COc1ccc(N2C(=O)CSC23C(=O)Nc2ccccc23)cc1 (stereo not given) | 99 | 100* | 7 | 101 | 101 | 102
O=C(O)c1nccnc1C(=O)NCCc1c[nH]c2ccccc12 | 101 | 9 | 12 | ? | 102 | 101
O=C(COC(=O)c1cccc(C(=O)OCC(=O)NC2CC2)n1)NC1CC1 | 101 | 9 | 12 | ? | 102 | 101
Cc1ccc(CC23CN4CCN(CC(C4)C2O)C3)c(C)c1 (stereo not given) | 103 | 22 | 69* | 121 | 97 | 101
Cn1cnc2c(=O)[nH]cc([N+](=O)[O-])c21 | 112 | 8 | 62* | 118 | 106 | 115
CCOc1ccc(Cl)cc1S(=O)(=O)n1cnc2ccccc21 | 97 | 14 | 14 | 99 | 95 | 94
O=C(COC(=O)c1ccccc1Oc1ccccc1)NC1CCS(=O)(=O)C1 (stereo not given) | 103 | 13 | 48* | 110 | 101 | 101
CC(C)c1ccc(NC(=O)CSc2ncccc2C(=O)Oc2cccc([N+](=O)[O-])c2)cc1 | 96 | 10 | 9 | 129 | 101 | 102
CCOc1ccc(-c2nn[nH]n2)cc1 | 101 | 275* | 8 | 105 | 103 | 106
CCC(c1nnnn1Cc1cccs1)N1CCN(C2CCCC2)CC1 (stereo not given) | 104 | 28 | 19 | 108 | 105 | 104
Cc1cc(NC(=O)CN2C(=O)NC(C)(c3ccc(OC(F)F)cc3)C2=O)no1 (stereo not given) | 100 | 15 | 48* | 110 | 100 | 97
Cc1ccc(/C=N/NC(=O)CNC(=O)c2cccc([N+](=O)[O-])c2C)o1 | 91 | 22 | 10 | 91 | 98 | 97
CCOC(=O)c1csc(COc2ccc(OC)cc2)n1 | 106 | . | 8 | ? | 103 | 108
CC1=NN(c2ccc(Cl)cc2)C(=O)C1 | 101 | 18 | 9 | 97 | 100 | 96
Cc1ccc(S(=O)(=O)NCc2ccc(C(=O)NCc3cccnc3)cc2)cc1 | 103 | 8 | 22 | 103 | 106 | 119
Cc1cc2ncn(C(=O)N3CCCCCC3)c2cc1C | 91 | 97* | 2 | 93 | 88 | 44
CN1CCN(NC(=O)CN2C(=O)S/C(=C\c3c(Cl)cccc3Cl)C2=O)CC1 | 101 | 24 | 9 | 104 | 102 | 112
O=C(Cc1c[nH]c2ccccc12)Nc1ccc(N2CCOCC2)cc1 | 107 | 16 | 9 | 101 | 103 | 97
CC(=O)Nc1ccc(NC(=O)CSc2nnc(-c3ccco3)o2)cc1 | 100 | 11 | 21 | 104 | 101 | 104
SMILES | RGS4-Gao reg | GSH fluor | Avidin bead fluor | RGS7-Gao | RGS8-Gao reg | RGS16-Gao HTS
CC(C)NC(=O)C(=O)NNC(=O)C12CC3CC(CC(C3)C1)C2 | 82 | 109* | 7 | 101 | 89 | 73
Cc1ccc(C)c(C(=O)COc2ccc(C)nc2[N+](=O)[O-])c1 | 94 | 256* | 6 | 102 | 95 | 91
CSc1cccc(CN2CCN(Cc3ccc(F)c(F)c3)C(CCO)C2)c1 (stereo not given) | 95 | 10 | 3 | 93 | 96 | 93
CSc1c[n+]2c(n1C)CCC2 | 106 | 11 | 52* | 113 | 101 | 108
Cc1cc(N2CCN(c3ccccc3)CC2)n2nnnc2n1 | 111 | 13 | 41 | 105 | 102 | 111
CCc1cccc(CC)c1NC(=O)COC(=O)CC1c2ccccc2CCN1S(=O)(=O)c1ccccc1 (stereo not given) | 104 | 12 | 78* | 128 | 98 | 97
Cc1ccc(C(=O)Nc2ccc(S(=O)(=O)N3CCc4ccccc4C3)cc2)o1 | 103 | 19 | 50* | 100 | 100 | 101
Cc1ccc[n+](-c2nc3ccccc3nc2C(=C=[N-])C#N)c1 | 111 | 11 | 61*! | ? | 83 | 82
COc1ccc(N=C2S/C(=C\c3ccc(N4CCOCC4)o3)C(=O)N2CCc2c[nH]c3ccccc23)cc1 | 99 | 113* | 23 | 96 | 91 | 97
CCOc1ccccc1OCCCC(=O)N1CCN(S(=O)(=O)c2ccc(C)cc2)CC1 | 108 | 256* | 9 | 108 | 107 | 116
Cc1ccc(CSc2ncccc2C(=O)O)cc1 | 104 | 11 | 14 | 100 | 95 | 97
O=C(Nc1cccnc1)c1ccc(Cl)c(S(=O)(=O)N2CCc3ccccc32)c1 | 101 | 10 | 62* | 121 | 102 | 108
COc1cc(C)c(NC(=S)Nc2cccc(Cl)c2C)cc1OC | 103 | 10 | 4 | 104 | 94 | 97
COC(=O)c1cccc(NC(=O)c2onc3c2CCCC3)c1 | 100 | 16 | 17 | 101 | 100 | 98
O=C(Nc1ccccc1C(=O)Nc1nnc(C(F)(F)F)s1)c1ccccc1Cl | 103 | . | 4 | ? | 101 | 101
O=C(O)C1CC=CCC1C(=O)NCc1ccc2c(c1)OCO2 (stereo not given) | 98 | 102* | 4 | 100 | 103 | 104
O=C(Nc1cccnc1)c1c(O)c2cccc3c2n(c1=O)CC3 | 171*[activator] | 231* | 9 | 134 | 120 | 125
CSc1nc2ccc(S(=O)(=O)N3CCCCC3)cc2s1 | 106 | 24 | 50* | 107 | 103 | 107
COCCNc1ccnc2c(Cl)cccc12 | 99 | 26 | 4 | 104 | 96 | 77
O=C1CCCc2ccccc2N1Cc1cccc(F)c1 | 99 | 12 | 20 | 99 | 100 | 100
N#C/C(=C\C=C\c1ccccc1)c1nc(-c2ccc(Cl)cc2)cs1 | 93 | . | 7 | ? | 99 | 98
CCN(C(=O)CSc1nnnn1-c1cc(C)ccc1OC)C1CCS(=O)(=O)C1 (stereo not given) | 100 | 267* | 8 | 101 | 98 | 104
Cn1c(Cc2ccccc2)nnc1SCC(=O)Nc1ccc2c(c1)OCCO2 | 97 | 255* | 8 | 97 | 100 | 100
Cc1ccc(NC(=O)C2CC(=O)N(Cc3ccccc3)C2)cc1S(=O)(=O)N1CCCCCC1 (stereo not given) | 100 | 14 | 21 | 100 | 104 | 99
CCCCOc1ccc(S(=O)(=O)Nc2ccc(NC(C)=O)cc2)cc1 | 103 | 129* | 5 | 106 | 108 | 116
N#C/C(=C\c1ccc(O)c(O)c1)S(=O)(=O)c1ccccc1 | 223*[activator] | 28 | . | 203*[activator] | 155*[activator] | 259*[activator]
